High-throughput results deposited in PubChem BioAssay by several laboratories.
Most compounds without a hit are left out; they make up all but 1% or so of the library.
RN4220 kill: growth inhibition of S. aureus RN4220, primary screen, OD600; 16 h; inhibition, % (concentration not given with the values); actives 0.33% (n = 330,000); AID 1259311, 2017; in the data active means inhibition above about 85%
Mtb hypoxia inh: PubChem AID 1159583. M. tuberculosis hypoxia-regulated fluorescent reporter, fluorescence. fluorescence inhibition, % (no concentration beside the values). actives 0.1% (n = 300,000); in the data active means fluorescence inhibition mostly above about 23%, no sharp cut-off; inactive means mostly below about 17%
Mtb betalactam: beta-lactam sensitization of Mtb H37Rv, H37Rv. M. tuberculosis H37Rv growth with meropenem, percent inhibition. inhibition, % at 25 µM. actives 0.27% (n = 330,000). AID 434955, 2010; call rule not given here;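 further: growth measured after seven days incubation then overnight dye step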
ugtP null kill: growth inhibition of ugtP-null S. aureus, primary screen, RN4220 ugtP deletion, OD600; 16 h; actives 0.54% (n = 330,000); growth inhibition, % (concentration not given with the values); in the data active means growth inhibition above about 68%
PriA SSB inh: inhibitors of Klebsiella pneumoniae PriA binding to SSB C-terminal tail, primary screen, biochemical, AlphaScreen. PriA–SSB C-terminal tail interaction (Klebsiella pneumoniae). AlphaScreen SSBct-PriA binding, biotinylated peptide. actives 0.6% (n = 430,000). inhibition, % at 33 µM; in the data active means inhibition mostly above about 37%, no sharp cut-off; inactive means mostly below about 20%
Hits are given with their value; 0 = inactive; - = no result shown; + = active, no number; ! = a repeat was not active.

SMILES | RN4220 kill | Mtb hypoxia inh | Mtb betalactam | ugtP null kill | PriA SSB inh
Cc1c(Cl)sn(-c2ccc(Cl)cc2)c1=O | 100.7 | - | - | 100.7 | 0
NC(N)=Nc1ccc(C=C2C=Cc3ccccc32)cc1 | - | - | - | - | 41.9
COc1cc(OC)c2c(C)cc(=O)oc2c1C(CCN1CCOCC1)c1ccc(N(C)C)cc1 (stereo not given) | 0 | 0 | 0 | 0 | 45
O=C(CSc1ncc(-c2ccccc2)[nH]1)Nc1nc2ccccc2s1 | - | - | - | - | 37.0
O=C(c1ccccc1F)N1CCN(c2ccc(-c3ccccn3)nn2)CC1 | - | - | - | - | 108.0
CC(C)CC(=O)NC(=S)Nc1ccc(N2CCN(C(=O)c3cccs3)CC2)cc1 | 0 | - | - | 95.6 | 0
C(=NN(c1ccccc1)c1ccccc1)c1ccc2c(c1)OCO2 | 0 | 0 | - | 95 | 0
N#Cc1nc(COc2ccc(F)cc2)oc1N1CCCCC1 | 0 | 0 | 0 | 0 | 0
CC(C)(C)OC(=O)NN=C(c1ccc(O)cc1)c1ccc(O)cc1 | 99 | 0 | 0 | 99 | 0
O=C(COC(=O)c1cccc(O)c1)Nc1nnc(-c2ccccc2)o1 | 0 | 0 | 0 | 0 | 43
CCCN1CCCc2cc(CCNC(=O)C(=O)Nc3ccccc3F)ccc21 | - | - | - | - | 0
COc1cc(=O)n(-c2ccccc2)cc1C(=O)N1CC(n2cc(-c3ccccc3)nn2)C1 | - | - | - | - | 0
Cc1cccc(S(=O)(=O)Nc2cccc(-c3cn4ccsc4n3)c2)c1 | 0 | 0 | 0 | 84.7 | 0
CSc1ncc(Cl)c(C(=O)Nc2nc3ccccc3s2)n1 | - | - | - | - | 0
COc1ccc(-c2cc(C(F)(F)F)nc(N3CCCCCC3)n2)cc1 | 0 | 0 | 0 | 95.1 | 0
COc1ccc(CNC(=O)Nc2cccc(Cl)c2)cc1 | 0 | 0 | 0 | 0 | 0
O=C(CCCS(=O)(=O)c1ccc(Cl)cc1)Nc1nc(-c2cccnc2)cs1 | - | - | - | - | 0
O=C(Oc1ccc(Cl)c2cccnc12)c1ccco1 | 91 | 0 | 0 | 0 | 52
NC(=O)COC(=O)c1oc2ccccc2c1CSc1ccc(Cl)cc1 | 0 | 0 | 0 | 96 | 0
O=Cc1ccc2ccc3cccnc3c2n1 | 0 | 0 | 0 | 0 | 81.0
COc1cc(OC)c2c(-c3ccccc3)cc(=O)oc2c1C(CCN1CCN(c2ccccc2)CC1)c1ccc(N(C)C)cc1 (stereo not given) | 0 | 0 | 0 | 0 | 55
O=C(Nc1ccccc1)Nc1ccncc1 | 0 | 0 | 0 | 0 | 0
CCN(Cc1ccccc1)S(=O)(=O)c1ccc(C(=O)N(CCCN(C)C)c2nc3cc(OC)ccc3s2)cc1 | 0 | 0 | 0 | 0 | 51.0!
Cc1ccc(-c2cnc(SCc3ccc(F)cc3)n2-c2ccc(OC(F)(F)F)cc2)cc1 | - | - | - | - | 0
Clc1ccc(C(c2ccccc2Cl)C(Cl)Cl)cc1 (stereo not given) | 0 | 0 | 0 | 93 | 0
SMILES | RN4220 kill | Mtb hypoxia inh | Mtb betalactam | ugtP null kill | PriA SSB inh
N#Cc1nc(COc2ccccc2)oc1N1CCCC1 | 0 | 0 | 0 | 0 | 0
O=C(C(=O)c1cc(Br)ccc1O)c1cc(Br)ccc1O | 100 | 0 | - | 100 | 0
O=C1c2ccccc2C(=O)N1CCCCN(C(=O)c1ccc([N+](=O)[O-])o1)c1ccc(Cl)cc1 | - | - | - | - | 40.0
Cc1cc(OC2CN(C(=O)c3cc(-c4ccco4)[nH]n3)C2)cc(=O)o1 | - | - | - | - | 0
O=C(Nc1ccccc1Cl)c1cccs1 | 0 | - | 0 | 0 | 0
Cc1ccc(Cn2ccc(=O)c(OCc3ccccc3)c2C)cc1 | 0 | - | 0 | 0 | 0
COc1ccccc1NC(=O)c1ccc(NC(=O)CN2CCCC2)cc1 | 0 | 0 | 0 | 0 | 47
O=C(NCc1ccc(F)cc1)C(=O)NC[C@@H](c1ccco1)N1CCc2ccccc2C1 | - | - | - | - | 0
CCc1ccc(C(c2ccc(CC)cc2)C(Cl)Cl)cc1 | - | - | 0 | - | 0
CCOc1ccc(C(=O)NCC2(c3ccc(OC)cc3)CCCC2)cc1 | - | - | - | - | 0
CSCC(C)(O)CNS(=O)(=O)c1c(C)nn(C)c1C (stereo not given) | - | - | - | - | 0
Cc1ccc(NC(=O)c2ccccc2NS(=O)(=O)c2ccc(Cl)s2)cc1 | 0 | 0 | 0 | 90 | 0
OC(CNCc1ccccc1)Cn1ccc2ccccc21 (stereo not given) | 0 | 0 | 0 | 0 | 0
O=C(NNc1ccc(C(F)(F)F)cc1[N+](=O)[O-])c1ccc(NS(=O)(=O)c2ccc(F)cc2)cc1 | 0 | 0 | 0 | 0 | 60
COC(=O)NC1(C(=O)Nc2nc(-c3ccccn3)cs2)CCCC1 | - | - | - | - | 95
COc1ccc2cc(C(=O)NCCc3ccsc3)[nH]c2c1 | - | - | - | - | 0
COc1ccc(/C=C2/SC(=S)N(CCC(=O)O)C2=O)cc1 | 0 | 0 | 0 | 0 | 0
Cc1cccc(C)c1NC(=O)CSc1cccc2cccnc12 | - | - | - | - | 0
COc1ccc(N=C2S/C(=C\c3ccc(OCC(=O)O)cc3)C(=O)N2CCc2c[nH]c3ccccc23)cc1 | 0 | 0 | - | 0 | 51
CC(=O)Nc1ccc(S(=O)(=O)Nc2nc3ccc(C)cc3s2)cc1 | 0 | 0 | 0 | 0 | 0
CC(CCc1ccccc1)NC(=O)Nc1c[nH]c2ccccc12 (stereo not given) | - | - | - | - | 39
O=C(Nc1ccc(OCC(F)(F)C(F)F)c(C(F)(F)F)c1)c1ccccc1O | 112 | - | 0 | 100 | 0
COc1ccc(NC(C)=O)cc1NC(=O)CCCn1nc(-c2cccs2)ccc1=O | - | - | - | - | 0
O=C(NC(=S)NNC(=O)c1ccccc1O)c1cccs1 | 0 | 0 | 0 | 0 | 45.3
O=C(NCc1cccnc1-c1ccsc1)c1ccc(Cl)s1 | - | - | - | - | 0
SMILES | RN4220 kill | Mtb hypoxia inh | Mtb betalactam | ugtP null kill | PriA SSB inh
COc1ccc(NC(=S)Nc2ncccc2C)cc1OC | 0 | 0 | 0 | 0 | 0
Cc1noc(C(=O)NCc2ccccc2)c1Cl | 0 | 0 | 0 | 0 | 104.2
C=CC(=O)Nc1cccc(Oc2ccnc(Nc3ccc(N4CCN(C)CC4)cc3)n2)c1 | - | - | - | - | 61
Fc1cccc(COc2ccccc2CNc2ccccc2)c1 | 0 | 0 | 0 | 0 | 0
CC(C)N(CC#CCNS(C)(=O)=O)C(C)C | - | - | - | - | 0
Cc1nc(-n2cccc2)sc1C(=O)Nc1nc2c(s1)C(=O)NCCC2 | - | - | - | - | +
O=C(O)c1cn(C2CC2)c2cc(N3CCN(S(=O)(=O)c4ccc5c(c4)OCCO5)CC3)c(F)cc2c1=O | 99 | - | 0 | 100 | 0
O=C(CCCSc1ccc(NC(=O)c2cccs2)nn1)Nc1nccs1 | - | - | - | - | 0
CN1CCN(c2ccc(NC(=S)NC(=O)c3cccc4ccccc34)cc2)CC1 | 0 | 0 | 0 | 95.4 | 0
